Results: PubChem BioAssay (NCATS)
Results filed as inconclusive are left out. Unmarked numbers belong to inactive results. Activity calls are given as the source filed them. The call rests on the fitted dose curve; in most records, active means well fitted cell-killing curve with a large enough effect; inconclusive means small, poorly fitted or top-dose-only effect, or effect the other way; inactive means no such curve, though single readings can be large or run the other way.
Potency means the concentration at half of the fitted maximal effect.

Assay: Quantitative High-Throughput drug screen in 47 multiple myeloma cell lines against the NCATS MIPE library collection: MM1R_ATCC cell viability assay (AID 1918981); further: nearly all actives have a fitted effect of over 35% in size
Settings: MM1R multiple myeloma cells, CellTiter-Glo viability, 48 h; series mostly up to 45.8 µM; viability (% of control): at the top concentration
Excerpt: PI: Beverly A. Mock Ph.D.
Laboratory of Cancer Biology and Genetics,
Center for Cancer Research, National Cancer Institute,
National Institute of Health, Bethesda, Maryland
Drug resistance and disease progression are common in multiple myeloma (MM) patients, underscoring the need for new therapeutic combinations. […] We hypothesized that effective combinations would reduce MYC expression and enhance p16 activity. […] These preclinical data identify potentially useful drug combinations for evaluation in drug-resistant MM and reveal potential mechanisms of combined drug sensitivity.
Described herein is the primary MIPE qHTS used to cherrypick compounds. Validated compounds were then further tested for potential synergistic activiy.
[1] Peat TJ, Gaikwad SM, Dubois W, Gyabaah-Kessie N, Zhang S, Gorjifard S, Phyo Z, Andres M, Hughitt VK, Simpson RM, Miller MA, Girvin AT, Taylor A, Williams D, D'Antonio N, Zhang Y, Rajagopalan A, Flietner E, Wilson K, Zhang X, Shinn P, Klumpp-Thomas C, McKnight C, Itkin Z, Chen L, Kazandijian D, Zhang J, Michalowski AM, Simmons JK, Keats J, Thomas CJ, Mock BA. Drug combinations identified by high-throughput screening promote cell cycle transition and upregulate Smad pathways in myeloma. Cancer Lett. 2023 Aug 1;568:216284. doi: 10.1016/j.canlet.2023.216284. Epub 2023 Jun 24. PMID: 37356470; PMCID: PMC10408729.
SEQUENCE No. (e.g., 1, 2, 3, etc.); […] (e.g., Cells, Incubation, Reagent, etc.); VALUE and DESCRIPTION.
1; Cells; 5 uL; white, solid bottom 1536-well Greiner assay plate.
2; Compounds; 23 nL; Kalypsis pin tool (Wako USA) equipped with a 1536-well pin head to transfer to the assay plates.
3; Incubation; 48 hours; 37C incubation.
4; Reagent;5uL; CellTiter Glo (Promega).
5; Detector; 425V; Luminescence; Viewlux PerkinElmer.
NOTES (numbers refer to Sequence numbers above)
1. The cell-based screening methods employed in this study were like those previously published. Briefly, the corresponding myeloma cell lines were screened in 1,536-well plates with 500 cells, 5-uL per well for inhibition of cell viability (assessed by measuring ATP levels with CellTiterGlo).
2. NCATS MIPE 4.0 library of approved and investigational drugs were added using the Kalypsis pin tool. Wells treated with DMSO only for 100% viability and media only for 0% viability were used as controls.
3. The assay plates were covered and incubated for 48 hours in a 37C, 5% CO2 incubator with controlled humidity.
4. After 48 hours, CellTilter-GloTM luminescent substrate mix (Promega) reagent was added to the assay plate and plates we incubated for 5 min at room temperature.
5. Signal was measured as median relative luminescence units on a ViewLux (PerkinElmer) multiplate reader.
[1] Heske CM, Davis MI, Baumgart JT, Wilson K, Gormally MV, Chen L, Zhang X, Ceribelli M, Duveau DY, Guha R, Ferrer M, Arnaldez FI, Ji J, Tran HL, Zhang Y, Mendoza A, Helman LJ, Thomas CJ. Matrix Screen Identifies Synergistic Combination of PARP Inhibitors and Nicotinamide Phosphoribosyltransferase (NAMPT) Inhibitors in Ewing Sarcoma. Clin Cancer Res. 2017 Dec 1;23(23):7301-7311. doi: 10.1158/1078-0432.CCR-17-1121. Epub 2017 Sep 12. PMID: 28899971; PMCID: PMC6636827.
For `C=C(C)[C@H]1Cc2c(ccc3c2O[C@@H]2COc4cc(OC)c(OC)cc4[C@@H]2C3=O)O1`, the Potency was 0.526 µM (active). For `CN(C)CCN(C)CCc1ccc(Cl)c(Cl)c1`, the “viability (% of control)” value was 122%. For `O=C(O)C(=O)c1cn(Cc2ccccc2)c2ccc(-c3ccc(OC(F)(F)F)cc3)cc12`, the “viability (% of control)” value was 104%. For `CN(C)CCc1ccc(O)cc1`, the “viability (% of control)” value was 113%. With `Cn1cc(C2=C(c3cn(C4CCN(Cc5ccccn5)CC4)c4ccccc34)C(=O)NC2=O)c2ccccc21` the Potency was 13.2 µM (active). With `C[C@@H]1[C@@H](C(=O)C[C@H]2O[C@@H]3O[C@]4(C)CC[C@@H]5[C@H](C)CC[C@@H]([C@H]2C)[C@@]35OO4)O[C@@H]2O[C@]3(C)CC[C@H]4[C@H](C)CC[C@@H]1[C@@]24OO3` the Potency was 3.72 µM (active). In the case of `C[C@@H]1[C@@H](CC(C[C@H]2O[C@@H]3O[C@]4(C)CC[C@@H]5[C@H](C)CC[C@@H]([C@H]2C)[C@@]35OO4)C[S+](=O)([O-])c2ccc(COC(=O)N(C)C)cc2)O[C@@H]2O[C@]3(C)CC[C@H]4[C@H](C)CC[C@@H]1[C@@]24OO3` (stereo not given in full), the Potency is reported as 0.332 µM (active). In the case of `CCCC(C)(COC(N)=O)COC(=O)NC(C)C` (stereo not given), the “viability (% of control)” value is reported as 111%. For `Cc1sc2c(c1C)C(c1ccc(Cl)cc1)=N[C@@H](CC(=O)OC(C)(C)C)c1nnc(C)n1-2`, the Potency was 0.332 µM (active). For `CN1CCN(C(=O)O[C@H]2c3nccnc3C(=O)N2c2ccc(Cl)cn2)CC1`, the “viability (% of control)” value was 127%. For `COC[C@H]1OC(=O)c2coc3c2[C@@]1(C)C1=C(C3=O)C2CCC(=O)[C@@]2(C)C[C@H]1OC(C)=O` (stereo not given in full), the Potency was 1.18 µM (active). For `Cc1cccc(C)c1NC(=O)CN1CCCC1=O`, the “viability (% of control)” value was 119%. With `COc1ccc(C(CN(C)C)C2(O)CCCCC2)cc1` (stereo not given) the “viability (% of control)” value was 116%. With `COc1ccc(C(=O)c2c(C)n(CCN3CCOCC3)c3ccccc23)cc1` the “viability (% of control)” value was 111%. For `Fc1ccc(C(OCCN2CCN(CCCc3ccccc3)CC2)c2ccc(F)cc2)cc1`, the Potency was 16.6 µM (active). For `CNCC(O)c1ccc(O)cc1` (stereo not given), the Potency was 4.18 µM (active). With `N[C@@H](Cc1ccc(N(CCCl)CCCl)cc1)C(=O)O` the Potency was 2.64 µM (active). With `O=c1[nH]c2ccccc2n1CCCN1CCC(n2c(=O)[nH]c3cc(Cl)ccc32)CC1` the “viability (% of control)” value was 91.4%. For `CC1=C2C[C@@H]3[C@@H](CC=C4C[C@@H](O)CC[C@@]43C)[C@@H]2CC[C@]12O[C@H]1C[C@H](C)CN[C@H]1[C@H]2C`, the Potency was 14.8 µM (active). With `Cn1c(CCCC(=O)O)nc2cc(N(CCCl)CCCl)ccc21` the Potency was 18.7 µM (active). In the case of `CC(O)(CS(=O)(=O)c1ccc(F)cc1)C(=O)Nc1ccc(C#N)c(C(F)(F)F)c1` (stereo not given), the Potency is reported as 1.05 µM (active). For `CNC(=O)c1ccc(N2C(=S)N(c3ccc(C#N)c(C(F)(F)F)c3)C(=O)C23CCC3)cc1F`, the Potency was 13.2 µM (active). With `COC[C@@H](NC(C)=O)C(=O)NCc1ccccc1` the “viability (% of control)” value was 102%. With `C[C@@H]1O[C@@H](O[C@H]2C[C@@H](O)[C@]3(CO)[C@H]4[C@H](O)C[C@]5(C)[C@@H](C6=CC(=O)OC6)CC[C@]5(O)[C@@H]4CC[C@]3(O)C2)[C@H](O)[C@H](O)[C@H]1O` the Potency was 0.0526 µM (active). With `COC1(CS(=O)c2ccccc2)CCN(CCc2c[nH]c3ccc(F)cc23)CC1` (stereo not given) the “viability (% of control)” value was 101%.
